{"source": "PubChem BioAssay (NCI)", "note": "Where “and” joins values, the source holds several entries; their conditions need not be identical. Identical values can stand only once. About 83,000 compounds went through this panel and 20% of them were active in at least one assay; those are over-represented in the sample as a whole.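 Growth was measured after 48 h exposure to one concentration of compound in 96-well plates. Values under 10 count as active.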 Unmarked numbers belong to inactive results. Calls of active or inactive are those of the source.", "data": [{"tested_on": "HL-60(TB) leukemia", "experiment": "NCI-60 one-dose screen, 48 h (100 = growth as untreated, 0 = no growth, -100 = all killed)", "conditions": "10 µM unless noted", "values": [{"smiles": "CN(C)CCCN1c2ccccc2Sc2ccc(Cl)cc21", "growth": "107% and 92.5%"}, {"smiles": "Cc1cc2c([nH]1)CSc1cc(S(=O)(=O)c3ccccc3)c(=O)[nH]c1-2", "growth": "27.7% [100 µM]"}, {"smiles": "Cc1ccc(NC(=O)COC(=O)c2ccc(S(=O)(=O)N3CCCCCC3)cc2)cc1", "growth": "85.9%"}, {"smiles": "COc1cc(C2CC(c3cccc(Nc4ccnc5cc(Cl)ccc45)c3)=NN2C=O)cc(OC)c1OC", "note": "(centres undefined)", "growth": "-7.92% (active)"}, {"smiles": "C#Cc1cccc(Nc2ncnc3ccc(-c4cnc(N)nc4)cc23)c1", "growth": "34.2%"}, {"smiles": "CC(=O)N(C)c1ccc(Nc2cc(C)[nH]c3ccc4ncnc4c23)cc1", "growth": "21.3%"}, {"smiles": "COC(=O)CCCNS(=O)(=O)c1cc(C(=O)Nc2ccc(NC(=O)c3cc(S(=O)(=O)NCCCC(=O)OC)c(O)c(O)c3O)cc2)c(O)c(O)c1O", "growth": "68%"}, {"smiles": "COc1cc2c(O)n(CCCn3ccnc3)c3c4cnc5cccc(c(=O)c3c2cc1OC)c54", "growth": "6.68% (active)"}, {"smiles": "C=C(C)[C@@H]1CC[C@]2(C(N)=O)CC[C@]3(C)[C@H](CC[C@@H]4[C@@]5(C)C/C(=C/c6cccnc6)C(=O)C(C)(C)[C@@H]5CC[C@]43C)[C@@H]12", "growth": "3.16% [100 µM] (active)"}, {"smiles": "COc1cc2nc(-c3ccc(C(F)(F)F)cc3)cc(OCCCN3CCC(O)CC3)c2cc1OC", "growth": "27.3%"}, {"smiles": "Cc1ccc(NCCN(C)CC(C)O)c2c(=O)c3ccc(Cl)cc3sc12", "note": "(centres undefined)", "growth": "9.65% (active)"}, {"smiles": "N#Cc1c(-c2ccc(Cl)cc2)nc(NN=Cc2cccc(O)c2)nc1N1CCOCC1", "growth": "66.6%"}, {"smiles": "COc1ccc2[nH]cc(-c3nc(-c4cn(C)c5c(Cl)nccc45)cs3)c2c1", "growth": "30.5%"}, {"smiles": "Cn1cnc2c(F)c(Nc3ccc(Br)cc3F)c(C(=O)NOCCO)cc21", "growth": "16.6%"}, {"smiles": "O=S(=O)(NCCNc1cc(-c2cn(-c3ccccc3)nc2-c2cccc(O)c2)ccn1)c1ccc(Cl)cc1", "growth": "15.3%"}, {"smiles": "O=C1N/C(=N\\c2nnc(-c3ccc(O)cc3)s2)S/C1=C\\c1ccccc1O", "growth": "104%"}, {"smiles": "CC(=O)c1cccc(NS(=O)(=O)c2cccc(C(=O)Nc3ccc(Br)cc3)c2)c1", "growth": "48.7% [25 µM]"}, {"smiles": "S=C1CCSC(=S)N1CCCN1C(=S)CCSC1=S", "growth": "36.5%"}, {"smiles": "CCOC(=O)c1ccc2[nH]c(-c3ccccc3)cc(=O)c2c1", "growth": "95.3%"}, {"smiles": "O=C(Nc1ccc(OS(=O)(=O)Cc2ccccc2)cc1)C12CC3CC(CC(C3)C1)C2", "growth": "60.5%"}, {"smiles": "O=C1c2c(O)ccc(O)c2C(=O)c2c(NCCNCCO)ccc(NCCNCCO)c21", "growth": "-28.5% (active) and -59.5% (active)"}, {"smiles": "N#C/C(=C\\c1ccc([N+](=O)[O-])s1)c1nc2cc(Cl)ccc2s1", "growth": "44.8%"}, {"smiles": "C=C(C)[C@@H]1CC[C@]2(C)[C@H](CC=C3[C@@H]4[C@H](C)[C@@H](C)CC[C@]4(CO)CC[C@]32C)[C@@]1(C)CCCN", "growth": "-45.2% (active)"}, {"smiles": "CC[C@]1(O)C[C@@H]2CN(Cc3c([nH]c4ccccc34)[C@@](C(=O)OC)(c3cc4c(cc3OC)N(C)[C@H]3[C@@](O)(C(=O)OC)[C@H](OC(C)=O)[C@]5(CC)[C@@H]6C[C@@H]6CN6CC[C@]43[C@@H]65)C2)C1", "growth": "-36.5% (active)"}, {"smiles": "Cc1cc(Cl)nc(N(CCCNc2ccnc3cc(Cl)ccc23)Cc2cccs2)n1", "growth": "-41.4% (active)"}, {"smiles": "COc1cc2c(cc1-c1c(C)noc1C)ncc1nc(C3CCOCC3)n([C@@H](C)COC(F)F)c12", "growth": "24.7%"}, {"smiles": "O=C(O)c1c2c(nc3ccccc13)Cc1ccccc1-2", "growth": "92.8% and 112%"}, {"smiles": "COc1ccc(Cl)cc1Nc1nc(C(F)(F)F)ccc1C(=O)N/N=C/c1cc(OC)c(OC)c(OC)c1", "growth": "-32.3% (active)"}, {"smiles": "CC(=O)N1N=C(C2C(=O)N(C)C(=O)N(C)C2=O)CC1c1ccccc1C(=O)O", "note": "(centres undefined)", "growth": "92.2%"}, {"smiles": "COc1cccc2c1nc1cccc(OC)c1[n+]2[O-]", "growth": "0.0729% (active)"}, {"smiles": "CCN(CC)S(=O)(=O)c1ccc(OC)c(NC(=O)c2[nH]c(C)c3c2CCCCC3=O)c1", "growth": "4.18% (active)"}, {"smiles": "Fc1ccc(Nc2nc(NCCNc3ccnc4cc(Cl)ccc34)nc(N3CCOCC3)n2)cc1", "growth": "-6.82% (active)"}, {"smiles": "CCCCCCNc1cc(C)nc2ccc(OC)cc12", "growth": "63.3%"}, {"smiles": "c1ccc(-c2ccc3ccccc3c2)cc1", "growth": "109%"}, {"smiles": "NC(N)=N/N=C/c1ccc(-c2ccc(-c3ccc(Cl)cn3)s2)cc1", "growth": "97.8%"}, {"smiles": "Cc1oc(-c2ccc(Cl)cc2)nc1/C=C/C(=O)c1ccccc1", "growth": "97.1%"}, {"smiles": "Clc1cc2c(c(CSc3nc4ccccc4n4cccc34)c1)OCOC2", "growth": "84.9%"}, {"smiles": "O=C(Nc1ccc(Cl)cc1)c1cc(-c2ccc(F)cc2)c2sc(=O)[nH]c2n1", "growth": "-30.6% (active)"}, {"smiles": "COc1cc(CNC(=O)CCCC/C=C/C(C)C)ccc1OCc1nnc(Nc2ccc([N+](=O)[O-])cc2)o1", "growth": "101%"}]}]}
